This is an account of results in PubChem BioAssay.

Test [1] in a line: anti-His antibody binders, primary screen, artefact control for SMM control protein annotation, biochemical, small-molecule microarray, 635 nm fluorescence (AID 1128).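 Note: score merges feature fluorescence with signal-to-noise for each printed compound spot.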 The settings on record: anti-His Alexa647 antibody binding, higher = more signal.
Test [2] relates to Human papillomavirus type 1a E7 protein (residues 1-88). The test can be described thus: HPV1a E7 small-molecule binders, primary screen, biochemical, small-molecule microarray, residues 1-88, 635 nm (AID 1129). The conditions noted are these: small-molecule microarray binding, fluorescence 635 nm; higher = more signal.
Test [3] deals with Focal adhesion kinase 1 (Homo sapiens) (UniProt Q05397). The experiment in a line: small-molecule microarray binders of FAK, primary screen, biochemical, 635/667 nm fluorescence, BSA, DTT (AID 1130).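 Note: composite of spot emission at 667 nm and signal to noise over triplicate slides.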 The conditions noted are these: PTK2 binding, 635 nm fluorescence, higher = more signal.
Test [4] deals with Fibrinogen (Alexa647-labelled). The test can be described thus: fibrinogen binders on compound microarrays, profiling panel, artefact control for SMM control-protein annotation, biochemical, small-molecule microarray, 635/667 nm fluorescence (AID 1131).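 Note: z-score merges 667 nm fluorescence with per-spot signal-to-noise over triplicate slides.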 The settings on record: fibrinogen-A647 binding fluorescence, higher = more signal.
Test [5] has as its target Follistatin (Homo sapiens) (UniProt P19883). The test can be described thus: follistatin binders on small-molecule microarrays, primary screen, biochemical, small-molecule microarray, 635/667 nm fluorescence (AID 1132). The settings on record: FST binding, 635 nm fluorescence, higher = more signal.
Test [6] addresses Fibroblast growth factor 2 (Homo sapiens) (UniProt P09038). The experiment in a line: FGF2 binders on small-molecule microarrays, primary screen, biochemical, small-molecule microarray, 635/667 nm fluorescence (AID 1133). The settings on record: small-molecule microarray binding, FGF2, fluorescence 635/667; higher = more signal.
Test [7] in a line: mitochondrial membrane potential change in A549 cells, profiling panel, cell-based, JC-1 fluorescence, basal, 24 h, 100 nL (AID 1138).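 Note: A549 lung adenocarcinoma cells under basal conditions with no added stimulus; test concentration not given here.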 The settings on record: higher = more signal.
The test system of test [8] is Lefty1. The experiment in a line: Lefty1 binders on small-molecule microarrays, primary screen, biochemical, small-molecule microarray, 635/667 nm fluorescence (AID 1139). The settings on record: small-molecule microarray binding, fluorescence 635/667; higher = more signal.
Test [9] concerns wheat germ agglutinin (Triticum aestivum), Alexa647-labelled. The experiment in a line: wheat germ agglutinin binders on compound microarrays, profiling panel, artefact control for SMM control-protein annotation, biochemical, small-molecule microarray, 635/667 nm fluorescence (AID 1140).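 Note: score merges 667 nm feature emission with signal to noise over triplicate slides.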 The conditions noted are these: WGA-A647 binding, 635 nm fluorescence, higher = more signal.
Test [10] has as its target Luciferin 4-monooxygenase (Photinus pyralis) (UniProt P08659). The experiment in a line: firefly luciferase enzyme inhibitors, primary screen, biochemical, luminescence, purified enzyme, 2006 set (AID 1141).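 Note: cell-free assay with purified firefly luciferase at 100 ng per well in PBS; test concentration not given here.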 The settings on record: SteadyGlo luminescence, 30 min, higher = more signal, called active from +8 up or from −8 down.
For test [11], the system named is Wnt5a (protein binding on small-molecule microarray). The test can be described thus: Wnt5a binders on small-molecule microarray, primary screen, biophysical, 635/667 nm fluorescence (AID 1142).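 Note: fluorescence read at 667 nm with signal to noise per printed feature.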 The conditions noted are these: 635 nm fluorescence, higher = more signal.
A short description of test [12]: cell viability in Huh7 cells, primary screen, cytotoxicity control for HCV replication inhibitor project, CellTiter-Glo luminescence, basal, 48 h (AID 1143).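 Note: Huh7 hepatoma cells carrying a hepatitis C replication reporter with no stimulus; test concentration not given here.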 The settings on record: Huh7 HCV replicon, higher = more signal, called active from +8 up or from −8 down.
The nature of test [13]: P. aeruginosa biofilm formation inhibitors, primary screen, PAO1 strain, BacTiter-Glo luminescence, LB-PBS (AID 1144). The conditions noted are these: 12 h, higher = more signal.
Test [14] in a line: CREB reporter modulators without forskolin, primary screen, cell-based, PC12, CRE-LacZ reporter, unstimulated (AID 1145). The settings on record: no forskolin, luminescence, 4.5 h, higher = more signal, called active from +8 up or from −8 down.
The nature of test [15]: CREB reporter modulators under forskolin, primary screen, cell-based, PC12, CRE-LacZ reporter, forskolin-stimulated (AID 1146).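 Note: PC12 cells with 6xCRE LacZ reporter stimulated by forskolin 10 µM; beta-galactosidase reporter signal reflecting CREB driven transcription.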 The conditions noted are these: luminescence, 4.5 h, higher = more signal, called active from +8 up or from −8 down.
For test [16], the target named is Streptavidin (Streptomyces avidinii) (UniProt P22629). The experiment in a line: streptavidin binders on small-molecule microarray, primary screen, artefact control for SMM compound annotation, biophysical, 635/667 nm fluorescence (AID 1147).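 Note: signal reflects streptavidin binding to arrayed compounds as a control protein.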 The conditions noted are these: streptavidin binding, higher = more signal.
Test [17] in a line: small-molecule binders of probe aInhba, primary screen, biochemical, small-molecule microarray, 635/667 nm fluorescence (AID 1148).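 Note: score merges 667nm spot fluorescence with signal-to-noise for antibody binding to printed compounds.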 The settings on record: higher = more signal.
Test [18] concerns the target Torsin-1A (Homo sapiens) (UniProt O14656). The test can be described thus: torsin A binders from cell lysate, primary screen, small-molecule microarray, wild-type, 635/667 nm (AID 1149). The conditions noted are these: COS7 hTOR1A-WT lysate, 635 nm fluorescence, higher = more signal.
The target is the same in test [19]. The experiment in a line: small-molecule binders of mutant TOR1A in lysate, primary screen, cell lysate, small-molecule microarray, COS7 lysate, 635/667 nm fluorescence (AID 1150).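 Note: score pools 667 nm emission and signal to noise measuring lysate protein binding.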 The settings on record: COS7 hTOR1A mutant lysate, 635 nm fluorescence, higher = more signal.
Test [20] relates to Sonic hedgehog protein (Shh). The experiment in a line: small-molecule binders of Shh protein, primary screen, biochemical, small-molecule microarray, 635/667 nm fluorescence (AID 1151).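 Note: Shh protein binding to compounds spotted on small-molecule microarray slides; score combines spot fluorescence intensity with signal-to-noise across triplicate slides.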 The settings on record: small-molecule microarray binding, 635 nm fluorescence; higher = more signal.

Each structure is given as a SMILES string. Activity calls are given as the source filed them. Unless noted, the rule behind the calls is not given here.

Sequence of Follistatin (Homo sapiens) (P19883 whole entry, looked up): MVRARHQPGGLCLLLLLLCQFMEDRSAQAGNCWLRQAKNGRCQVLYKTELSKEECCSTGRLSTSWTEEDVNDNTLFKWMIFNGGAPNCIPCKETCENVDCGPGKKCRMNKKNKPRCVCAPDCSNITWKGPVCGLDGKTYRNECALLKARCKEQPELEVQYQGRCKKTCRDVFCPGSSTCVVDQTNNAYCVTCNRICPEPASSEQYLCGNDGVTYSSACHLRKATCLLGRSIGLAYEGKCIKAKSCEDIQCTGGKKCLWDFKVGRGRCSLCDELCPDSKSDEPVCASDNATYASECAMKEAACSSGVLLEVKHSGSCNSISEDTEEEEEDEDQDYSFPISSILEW
Sequence of Torsin-1A (Homo sapiens) (O14656 whole entry, looked up): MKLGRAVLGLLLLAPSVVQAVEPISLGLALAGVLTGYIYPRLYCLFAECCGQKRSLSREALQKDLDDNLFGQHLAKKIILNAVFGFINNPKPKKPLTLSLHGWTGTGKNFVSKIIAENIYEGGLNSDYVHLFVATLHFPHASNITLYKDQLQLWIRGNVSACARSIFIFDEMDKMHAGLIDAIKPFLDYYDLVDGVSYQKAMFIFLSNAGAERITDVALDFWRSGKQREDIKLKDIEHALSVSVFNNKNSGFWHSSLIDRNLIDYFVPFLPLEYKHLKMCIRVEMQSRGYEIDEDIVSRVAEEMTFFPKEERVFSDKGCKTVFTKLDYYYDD
Sequence of Luciferin 4-monooxygenase (Photinus pyralis) (P08659 whole entry, looked up): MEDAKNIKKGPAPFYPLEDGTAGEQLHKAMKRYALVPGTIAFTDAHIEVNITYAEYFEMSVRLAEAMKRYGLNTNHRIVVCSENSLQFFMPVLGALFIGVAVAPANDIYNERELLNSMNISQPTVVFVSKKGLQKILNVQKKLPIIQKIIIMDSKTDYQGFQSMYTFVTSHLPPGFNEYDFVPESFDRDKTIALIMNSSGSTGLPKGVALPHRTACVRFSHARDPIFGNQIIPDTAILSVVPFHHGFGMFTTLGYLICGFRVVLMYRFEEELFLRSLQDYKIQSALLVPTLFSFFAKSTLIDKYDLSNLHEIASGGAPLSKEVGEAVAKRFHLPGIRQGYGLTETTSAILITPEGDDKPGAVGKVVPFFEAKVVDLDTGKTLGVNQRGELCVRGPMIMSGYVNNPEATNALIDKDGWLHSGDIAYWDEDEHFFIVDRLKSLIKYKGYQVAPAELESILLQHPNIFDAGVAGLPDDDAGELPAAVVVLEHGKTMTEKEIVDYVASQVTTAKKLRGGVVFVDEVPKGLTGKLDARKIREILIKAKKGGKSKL
Sequence of Fibroblast growth factor 2 (Homo sapiens) (P09038 whole entry, looked up): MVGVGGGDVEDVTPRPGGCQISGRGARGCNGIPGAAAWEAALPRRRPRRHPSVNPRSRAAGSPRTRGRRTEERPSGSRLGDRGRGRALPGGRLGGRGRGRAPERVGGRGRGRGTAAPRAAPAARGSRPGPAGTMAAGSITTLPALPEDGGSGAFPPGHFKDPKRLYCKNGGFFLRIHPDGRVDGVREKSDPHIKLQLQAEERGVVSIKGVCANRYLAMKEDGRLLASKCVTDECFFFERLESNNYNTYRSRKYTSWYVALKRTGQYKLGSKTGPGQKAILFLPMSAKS
Sequence of Streptavidin (Streptomyces avidinii) (P22629 whole entry, looked up): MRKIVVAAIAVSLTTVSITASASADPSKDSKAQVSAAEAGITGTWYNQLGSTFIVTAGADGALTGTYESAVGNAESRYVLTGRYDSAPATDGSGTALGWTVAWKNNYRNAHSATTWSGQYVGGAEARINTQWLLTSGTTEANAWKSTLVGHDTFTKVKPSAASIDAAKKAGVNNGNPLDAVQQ
Sequence of Focal adhesion kinase 1 (Homo sapiens) (Q05397 whole entry, looked up): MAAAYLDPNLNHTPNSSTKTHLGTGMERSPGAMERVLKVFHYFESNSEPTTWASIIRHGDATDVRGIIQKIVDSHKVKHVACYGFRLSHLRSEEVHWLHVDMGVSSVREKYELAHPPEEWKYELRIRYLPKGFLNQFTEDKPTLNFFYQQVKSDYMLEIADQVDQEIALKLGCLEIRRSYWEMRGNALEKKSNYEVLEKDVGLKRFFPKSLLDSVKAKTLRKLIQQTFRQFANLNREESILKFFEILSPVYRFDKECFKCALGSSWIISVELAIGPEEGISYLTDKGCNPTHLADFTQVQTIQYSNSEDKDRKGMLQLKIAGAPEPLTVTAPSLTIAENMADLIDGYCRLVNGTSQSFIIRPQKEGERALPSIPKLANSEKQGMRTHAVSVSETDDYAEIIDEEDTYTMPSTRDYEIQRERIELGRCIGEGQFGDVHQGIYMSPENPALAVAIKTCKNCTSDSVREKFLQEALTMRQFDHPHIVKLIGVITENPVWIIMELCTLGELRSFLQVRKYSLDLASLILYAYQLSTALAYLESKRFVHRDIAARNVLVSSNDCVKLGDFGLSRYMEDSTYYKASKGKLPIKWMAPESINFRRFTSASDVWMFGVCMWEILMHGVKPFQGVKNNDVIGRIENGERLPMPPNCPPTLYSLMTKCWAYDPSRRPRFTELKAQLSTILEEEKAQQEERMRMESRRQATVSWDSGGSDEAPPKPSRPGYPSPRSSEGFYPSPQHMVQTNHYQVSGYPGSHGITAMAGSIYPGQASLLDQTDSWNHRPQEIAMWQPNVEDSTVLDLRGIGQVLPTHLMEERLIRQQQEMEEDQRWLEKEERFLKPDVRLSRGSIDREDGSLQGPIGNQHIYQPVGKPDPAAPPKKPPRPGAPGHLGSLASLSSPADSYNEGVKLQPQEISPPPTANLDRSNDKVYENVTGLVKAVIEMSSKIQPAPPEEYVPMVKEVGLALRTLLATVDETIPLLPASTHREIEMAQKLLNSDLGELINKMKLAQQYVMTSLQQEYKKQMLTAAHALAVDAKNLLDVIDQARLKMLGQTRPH

For `O=C1OCC=C[C@H]2OC34C=CCN(c5ccc6ccccc6c5)C(=O)[C@H]3N(CCO)C(=O)[C@@H]4[C@@H]12` (stereo not given in full), the composite z-score in test [1] is 0.0061; in [2], -0.785; in test [3], -0.415; in test [4], -1.22; in test [5], -1.05; in test [6], -2.06. Further, the composite z-score is -0.455 in test [8]; -1.18 in [9]; -1.26 in test [11]; -0.74 in [16]; -0.0427 in [17]; -2.04 in [18]. Further, the figures for the composite z-score in test [19] and in [20] were -2.02 and -0.25, respectively. Also, the z-score was 1.51 in [7]; -0.646 (inactive) in test [10]; -0.168 (inactive) in test [12]; 1.89 (inactive) in test [13]; 1.14 (inactive) in test [14]; 0.492 (inactive) in [15].

Regarding `C=CCOC(=O)[C@@H]1[C@H]2C(=O)O[C@H](c3ccccc3)[C@H](c3ccccc3)N2[C@H](c2ccc(OCCOC(=O)[C@H]3C[C@H]4C(=O)N[C@@H](CCCC[N+](C)(C)C)C(=O)N4[C@H]3c3cccc(OCCO)c3)cc2)[C@@]12C(=O)Nc1ccc(I)cc12`, the composite z-score in [1] amounted to 1.3; in [2], 1.18; in test [3], 0.163; in [4], 0.496; in test [5], 1.4; in test [6], 1.55. The composite z-score in test [8] is 1.15; in test [9] it was 0.115; in test [11], 0.662; in test [16], 0.128; in test [17], 0.115; in test [18], 0.559. Further, the composite z-score in [19] came out at 0.327; in [20], 1.89. Further, the z-score in test [7] was -0.93; in [10], -0.138 (inactive); in test [12] it was -0.693 (inactive); in [13], -0.0854 (inactive); in [14], 0.289 (inactive); in test [15], -0.464 (inactive).

Consider `O=c1cccc(-c2ccccc2)o1`, for which the composite z-score was -0.192 in test [1]; -0.377 in test [2]; 0.192 in test [3]; -0.468 in [4]; 0.145 in test [5]; -0.417 in test [6]. In addition, the composite z-score was -0.57 in [8]; 0.143 in [9]; -0.299 in [11]; -0.386 in test [16]; -0.204 in test [17]; 0.0936 in test [18]. For the same molecule, the composite z-score in test [19] is 0.274; in test [20] it was -0.379. Also, the z-score was 0.103 in [7]; 0.616 (inactive) in [10]; 0.423 (inactive) in [12]; 1.55 (inactive) in [13]; -0.723 (inactive) in test [14]; 0.137 (inactive) in test [15].

As for `COc1ccc(CCNC(=O)[C@@]2(C)c3ccccc3C(=O)N(Cc3ccccc3)[C@H]2c2ccc(CO)cc2)cc1`, the composite z-score in [1] was 1.01; in test [2], 1.29; in test [3], 0.652; in test [4], 1; in test [5], 1.45; in test [6], 1.42. The composite z-score in test [8] was determined as 1.57; in test [9], 0.62; in test [11], 0.968; in [16], 1.3; in [17] it was 0.122; in [18], 2.07. The composite z-score in test [19] amounted to 1.67; in test [20], 2.16. The z-score is -1.72 in test [7]; 1.11 (inactive) in test [10]; -5.28 (inactive) in [12]; -2.01 (inactive) in test [13]; 0.208 (inactive) in [14]; 0.303 (inactive) in test [15].

For the molecule `CO[C@H]1O[C@H](CO)[C@@H](OC(=O)Nc2cccc(F)c2)[C@H](OC(=O)Nc2ccccc2-c2ccccc2)[C@@H]1OC(=O)Nc1ccccc1-c1ccccc1`, the composite z-score is 1.61 in test [1]; 1.25 in test [2]; 0.797 in [3]; 1 in test [4]; 1.09 in test [5]; 0.205 in [6]. Further, the composite z-score in test [8] was 0.102; in test [9], 1.11; in test [11], 0.21; in [16], 1.88; in test [17], 0.212; in test [18] it was 0.838. Moreover, the composite z-score in test [19] turned out to be 0.886; in [20] it was 0.667. Moreover, the z-score was -1.16 in test [7]; 0.923 (inactive) in test [10]; -5.49 (inactive) in [12]; -0.579 (inactive) in test [13]; 0.306 (inactive) in test [14]; 0.0811 (inactive) in [15].
